Changes are numbered by the printed parent chain.
Columns and labels:
Assay in all cases: protein-binding microarray (PBM); PBM: ~300 nM protein, 6 mM HEPES pH 7.8, 80 mM KCl, 0.5 mM EDTA, 0.5 mM EGTA, 6% glycerol, 35 ng/ul poly-dIdC, 1% milk, 1 h, room temperature; Ap Aiptasia and Nv Nematostella (sea anemones) / Co Capsaspora / Aq Amphimedon (sponge) / Dm Drosophila / Hu human; RHD is the Rel homology domain; high values mean tight binding
Conditions in all cases: dsDNA, one strand shown
[1] = target: T1, GST-Ap-NF-kB RHD (Exaiptasia pallida (Aiptasia), UniProt A0A913YAJ5 2-422)
T1 sequence: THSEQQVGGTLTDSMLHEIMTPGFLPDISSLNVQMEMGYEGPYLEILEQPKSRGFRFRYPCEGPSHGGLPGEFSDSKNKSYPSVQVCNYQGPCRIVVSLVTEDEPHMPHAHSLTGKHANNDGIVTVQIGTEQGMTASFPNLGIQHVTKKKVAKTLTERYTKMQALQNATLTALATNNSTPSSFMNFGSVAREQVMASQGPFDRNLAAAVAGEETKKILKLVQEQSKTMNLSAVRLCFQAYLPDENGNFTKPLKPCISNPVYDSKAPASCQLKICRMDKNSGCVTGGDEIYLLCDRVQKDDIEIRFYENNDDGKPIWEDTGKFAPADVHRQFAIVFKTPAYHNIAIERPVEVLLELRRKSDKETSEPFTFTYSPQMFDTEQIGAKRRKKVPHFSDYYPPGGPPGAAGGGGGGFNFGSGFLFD

[2] = target: T2, GST-Nv-NF-kB (Cys allele) (Nematostella vectensis, UniProt E5G601 2-411)
T2 sequence: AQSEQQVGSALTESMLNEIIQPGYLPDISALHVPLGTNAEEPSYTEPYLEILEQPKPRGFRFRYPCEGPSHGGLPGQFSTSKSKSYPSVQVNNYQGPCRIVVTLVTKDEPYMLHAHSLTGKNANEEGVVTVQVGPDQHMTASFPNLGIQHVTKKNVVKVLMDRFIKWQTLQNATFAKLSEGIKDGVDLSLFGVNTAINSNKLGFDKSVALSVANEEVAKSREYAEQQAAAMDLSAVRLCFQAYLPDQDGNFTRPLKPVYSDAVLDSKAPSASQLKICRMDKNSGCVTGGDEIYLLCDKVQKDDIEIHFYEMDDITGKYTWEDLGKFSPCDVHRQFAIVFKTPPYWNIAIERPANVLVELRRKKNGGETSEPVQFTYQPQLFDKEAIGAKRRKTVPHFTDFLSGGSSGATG

[3] = target: T3, GST-Nv-NF-kB (Ser allele) (Nematostella vectensis, UniProt A7UNT2 2-411)
T3 sequence: T2 sequence with Q21R, C66S, S207N, E215Q, V217A, E225K, A268E, D399E

[4] = target: T4, GST-Co-NF-kB (Capsaspora owczarzaki, UniProt F1ARL5 200-546)
T4 sequence: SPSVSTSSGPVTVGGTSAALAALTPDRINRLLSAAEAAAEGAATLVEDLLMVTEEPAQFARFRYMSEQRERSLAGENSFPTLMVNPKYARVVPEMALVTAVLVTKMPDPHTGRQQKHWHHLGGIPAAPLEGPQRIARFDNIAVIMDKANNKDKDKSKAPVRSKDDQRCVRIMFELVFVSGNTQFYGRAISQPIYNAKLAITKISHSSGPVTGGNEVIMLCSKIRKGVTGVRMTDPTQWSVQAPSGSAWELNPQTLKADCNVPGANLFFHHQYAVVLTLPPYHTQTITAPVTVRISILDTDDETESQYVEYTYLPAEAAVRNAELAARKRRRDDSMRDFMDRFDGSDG

[5] = target: T5, GST-Dm-Relish (Drosophila melanogaster, UniProt Q94527 99-473)
T5 sequence: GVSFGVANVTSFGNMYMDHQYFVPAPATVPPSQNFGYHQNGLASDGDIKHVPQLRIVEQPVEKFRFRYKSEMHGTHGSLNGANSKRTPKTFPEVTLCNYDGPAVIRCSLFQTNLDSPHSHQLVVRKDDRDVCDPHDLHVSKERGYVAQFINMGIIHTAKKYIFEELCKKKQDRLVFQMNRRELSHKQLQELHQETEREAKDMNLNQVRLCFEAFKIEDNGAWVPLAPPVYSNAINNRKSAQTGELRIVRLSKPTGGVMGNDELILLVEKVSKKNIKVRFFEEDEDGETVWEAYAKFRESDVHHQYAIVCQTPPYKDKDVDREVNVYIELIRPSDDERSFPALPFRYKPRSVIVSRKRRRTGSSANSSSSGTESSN

[6] = target: T6, GST-Aq-NF-kB (Amphimedon queenslandica, UniProt A9Y5G7 2-389)
T6 sequence: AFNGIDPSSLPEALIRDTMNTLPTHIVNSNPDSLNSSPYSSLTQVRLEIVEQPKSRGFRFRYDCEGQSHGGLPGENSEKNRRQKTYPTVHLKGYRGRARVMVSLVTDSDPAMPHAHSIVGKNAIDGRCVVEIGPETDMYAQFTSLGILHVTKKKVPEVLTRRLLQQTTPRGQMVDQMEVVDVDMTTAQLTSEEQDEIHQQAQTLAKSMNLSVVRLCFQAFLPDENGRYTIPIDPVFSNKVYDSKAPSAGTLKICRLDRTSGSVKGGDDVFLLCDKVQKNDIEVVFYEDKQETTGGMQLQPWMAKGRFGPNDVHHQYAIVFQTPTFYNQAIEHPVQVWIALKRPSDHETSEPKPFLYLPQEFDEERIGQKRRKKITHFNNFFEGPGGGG

[7] = target: GST-Hu-p50 (Homo sapiens, UniProt P19838 7-356)
Chain of GST-Hu-p50 (P19838 7-356): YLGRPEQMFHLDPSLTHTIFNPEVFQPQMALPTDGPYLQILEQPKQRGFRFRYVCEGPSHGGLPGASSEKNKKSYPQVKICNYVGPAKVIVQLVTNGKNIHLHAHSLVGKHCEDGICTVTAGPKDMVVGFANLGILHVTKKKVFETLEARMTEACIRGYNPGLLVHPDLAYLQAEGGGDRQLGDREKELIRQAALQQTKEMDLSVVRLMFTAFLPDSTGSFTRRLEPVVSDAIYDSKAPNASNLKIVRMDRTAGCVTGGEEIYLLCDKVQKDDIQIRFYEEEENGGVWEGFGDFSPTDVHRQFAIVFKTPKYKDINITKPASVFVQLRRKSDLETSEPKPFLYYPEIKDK

Row | Sequence | binding signal [1] | binding signal [2] | binding signal [3] | binding signal [4] | binding signal [5] | binding signal [6] | binding signal [7]
1 | CCGATTAACATCAAGGGAAATTCTGATGTTAATCGGGTCTTGATTCGCTTGACGCTGCTG | 5.74 z-score | 8.12 z-score | 7.46 z-score | 4.57 z-score | 3.68 z-score | 6.88 z-score | 5.4 z-score
2 | CCGATTAACATCAAGTATCCCCCTGATGTTAATCGGGTCTTGATTCGCTTGACGCTGCTG | 6.69 z-score | 5.06 z-score | 6.27 z-score | 7.27 z-score | 4.38 z-score | 4.99 z-score | 5.34 z-score
3 | CCGATTAACATCACAGTTTCCCCTGATGTTAATCGGGTCTTGATTCGCTTGACGCTGCTG | 6.64 z-score | 7.28 z-score | 10.3 z-score | 7.74 z-score | 3.35 z-score | 4.9 z-score | 5.61 z-score
4 | CCGATTAACATCATATTTCCCCATGATGTTAATCGGGTCTTGATTCGCTTGACGCTGCTG | 5.95 z-score | 7.45 z-score | 10.1 z-score | 8.62 z-score | 2.89 z-score | 5.08 z-score | 6.08 z-score
5 | CCGATTAACATCAGGGGCTTTTATGATGTTAATCGGGTCTTGATTCGCTTGACGCTGCTG | 6.92 z-score | 9.51 z-score | 7.11 z-score | 1.53 z-score | 7.16 z-score | 7.6 z-score | 6.51 z-score
6 | CCGATTAACATCAACACCCCCCTTGATGTTAATCGGGTCTTGATTCGCTTGACGCTGCTG | 4.56 z-score | 3.85 z-score | 3.96 z-score | 2.8 z-score | 5.23 z-score | 5.24 z-score | 4.37 z-score
7 | CCGATTAACATCAGGCAGTCCCCTGATGTTAATCGGGTCTTGATTCGCTTGACGCTGCTG | 5.54 z-score | 4.49 z-score | 3.59 z-score | 1.33 z-score | 4.55 z-score | 5.52 z-score | 4.48 z-score
8 | CCGATTAACATCAGGGGAATCTATGATGTTAATCGGGTCTTGATTCGCTTGACGCTGCTG | 8.26 z-score | 8.91 z-score | 10.6 z-score | 7.29 z-score | 5.84 z-score | 5.95 z-score | 6.51 z-score
9 | CCGATTAACATCAAAATACCCCGTGATGTTAATCGGGTCTTGATTCGCTTGACGCTGCTG | 6.29 z-score | 5.39 z-score | 5.69 z-score | 5.77 z-score | 5.44 z-score | 5.69 z-score | 5.49 z-score
10 | CCGATTAACATCACACATCCCCCTGATGTTAATCGGGTCTTGATTCGCTTGACGCTGCTG | 4.83 z-score | 4.4 z-score | 5.41 z-score | 4.17 z-score | 3.19 z-score | 3.87 z-score | 4.48 z-score
11 | CCGATTAACATCAAATTTCCCCATGATGTTAATCGGGTCTTGATTCGCTTGACGCTGCTG | 7.86 z-score | 9.05 z-score | 10.8 z-score | 9.42 z-score | 4.87 z-score | 7.31 z-score | 6.68 z-score
12 | CCGATTAACATCAAGGGACCCCCTGATGTTAATCGGGTCTTGATTCGCTTGACGCTGCTG | 5.77 z-score | 3.16 z-score | 3.36 z-score | 2.03 z-score | 7.64 z-score | 4.72 z-score | 3.57 z-score
13 | CCGATTAACATCAAACTTTCCCCTGATGTTAATCGGGTCTTGATTCGCTTGACGCTGCTG | 7.27 z-score | 8.67 z-score | 9.66 z-score | 8.89 z-score | 4.44 z-score | 7.57 z-score | 6.2 z-score
14 | CCGATTAACATCAGGGATTTTACTGATGTTAATCGGGTCTTGATTCGCTTGACGCTGCTG | 3.97 z-score | 3.99 z-score | 2.96 z-score | 2.36 z-score | 7.1 z-score | 5.29 z-score | 3.96 z-score
15 | CCGATTAACATCAGGTTTCCCCATGATGTTAATCGGGTCTTGATTCGCTTGACGCTGCTG | 6.59 z-score | 7.14 z-score | 8.78 z-score | 7.88 z-score | 4.69 z-score | 5.35 z-score | 5.34 z-score
16 | CCGATTAACATCAGAAAATACCCTGATGTTAATCGGGTCTTGATTCGCTTGACGCTGCTG | 5.86 z-score | 8.27 z-score | 7.72 z-score | 1.93 z-score | 6.76 z-score | 7.37 z-score | 6.32 z-score
17 | CCGATTAACATCAGGGGGATAACTGATGTTAATCGGGTCTTGATTCGCTTGACGCTGCTG | 6.6 z-score | 4.96 z-score | 5.96 z-score | 6.99 z-score | 7.19 z-score | 5.34 z-score | 5.17 z-score
18 | CCGATTAACATCAAGGGGATTTCTGATGTTAATCGGGTCTTGATTCGCTTGACGCTGCTG | 9.69 z-score | 10.8 z-score | 12.7 z-score | 2.79 z-score | 9.09 z-score | 7.73 z-score | 7.98 z-score
19 | CCGATTAACATCAGGGGGATACCTGATGTTAATCGGGTCTTGATTCGCTTGACGCTGCTG | 7.92 z-score | 7.48 z-score | 6.28 z-score | 6.16 z-score | 8.18 z-score | 8.7 z-score | 5.56 z-score
20 | CCGATTAACATCACGGGGAACTCTGATGTTAATCGGGTCTTGATTCGCTTGACGCTGCTG | 6.71 z-score | 6.61 z-score | 6.85 z-score | 6.94 z-score | 7.12 z-score | 4.95 z-score | 4.53 z-score
21 | CCGATTAACATCAAGGGGGAGATTGATGTTAATCGGGTCTTGATTCGCTTGACGCTGCTG | 6.99 z-score | 6.09 z-score | 7.57 z-score | 7.21 z-score | 3.01 z-score | 5.27 z-score | 7.18 z-score
22 | CCGATTAACATCAGAATTTCCCCTGATGTTAATCGGGTCTTGATTCGCTTGACGCTGCTG | 9.18 z-score | 10.1 z-score | 11.5 z-score | 8.73 z-score | 6.98 z-score | 8.28 z-score | 6.93 z-score
23 | CCGATTAACATCAAGAAAGTCCCTGATGTTAATCGGGTCTTGATTCGCTTGACGCTGCTG | 7.56 z-score | 8.86 z-score | 8.7 z-score | 1.38 z-score | 7.13 z-score | 6.74 z-score | 6.05 z-score
24 | CCGATTAACATCAAGTATTCCCCTGATGTTAATCGGGTCTTGATTCGCTTGACGCTGCTG | 8.17 z-score | 9.28 z-score | 8.86 z-score | 7.58 z-score | 7.14 z-score | 6.74 z-score | 5.87 z-score
